Measured values from PubChem BioAssay AID1159580 (chemical genetic matrix, 2015).
About 2,000 (36%) of roughly 5,500 compounds were called active. Roughly 18% stayed inconclusive and do not appear here. Rule as the data show it: active = normalized growth mostly below about 0.91 (no sharp cut-off); inconclusive = no clear call, values can overlap the other calls; inactive = mostly above about 0.92. Some of the results follow.

Test: chemical genetic growth profiling, strain panel (AID 1159580);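 also: tested at 20 µM; growth read once vehicle control cultures reached saturation at 30 °C; 1 = growth at the plate median or of vehicle wells; lower values mean less growth of the strain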
Conditions: S. cerevisiae deletion strains, growth OD
[1] = locus YHR030C, strain SLT2, active compounds read low
[2] = locus YHR079C, strain IRE1, active compounds read low
[3] = locus YJL095W, strain BCK1, active compounds read low
[4] = locus YJR066W, strain TOR1, active compounds read low
[5] = locus YLR113W, strain HOG1, active compounds read low
[6] = locus YNL183C, strain NPR1, active compounds read low
[7] = locus YOR231W, strain MKK1, active compounds read low
[8] = locus YPL256C, strain CLN2, active compounds read low
[9] = locus YAL021C, strain ccr4, active compounds read low
[10] = locus YAL026C, strain drs2, active compounds read low
[11] = locus YAL030W, strain snc1, active compounds read low
[12] = locus YBL061C, strain skt5, active compounds read low
[13] = locus YBR009C, strain hhf1, active compounds read low
[14] = locus YBR023C, strain chs3, active compounds read low
[15] = locus YBR171W, strain sec66, active compounds read low
[16] = locus YBR231C, strain swc5, active compounds read low
[17] = locus YBR279W, strain paf1, active compounds read low
[18] = locus YCL011C, strain gbp2, active compounds read low
[19] = locus YCL016C, strain dcc1, active compounds read low
[20] = locus YCL061C, strain MRC1, active compounds read low
[21] = locus YCL069W, strain vba3, active compounds read low
[22] = locus YCR088W, strain abp1, active compounds read low
[23] = locus YDL005C, strain med2, active compounds read low
[24] = locus YDL040C, strain nat1, active compounds read low
[25] = locus YDR001C, strain nth1, active compounds read low
[26] = locus YDR069C, strain doa4, active compounds read low
[27] = locus YDR137W, strain rgp1, active compounds read low
[28] = locus YDR159W, strain sac3, active compounds read low
[29] = locus YDR297W, strain sur2, active compounds read low
[30] = locus YDR334W, strain swr1, active compounds read low
[31] = locus YDR335W, strain msn5, active compounds read low
[32] = locus YDR392W, strain spt3, active compounds read low
[33] = locus YEL003W, strain gim4, active compounds read low
[34] = locus YEL037C, strain rad23, active compounds read low
[35] = locus YEL061C, strain CIN8 (second series), active compounds read low
[36] = locus YER015W, strain faa2, active compounds read low
[37] = locus YER016W, strain bim1, active compounds read low
[38] = locus YER111C, strain swi4, active compounds read low
[39] = locus YER155C, strain BEM2 (second series), active compounds read low
[40] = locus YFR010W, strain ubp6, active compounds read low
[41] = locus YGL167C, strain pmr1, active compounds read low
[42] = locus YGL173C, strain kem1, active compounds read low
[43] = locus YGL227W, strain vid30, active compounds read low
[44] = locus YGL240W, strain doc1, active compounds read low
[45] = locus YGL253W, strain hxk2, active compounds read low
[46] = locus YHR013C, strain ard1, active compounds read low
[47] = locus YHR027C, strain rpn1, active compounds read low
[48] = locus YHR142W, strain chs7, active compounds read low
[49] = locus YJL092W, strain hpr5, active compounds read low
[50] = locus YJL095W, strain BCK1 (second series), active compounds read low
[51] = locus YJL115W, strain asf1, active compounds read low
[52] = locus YJL129C, strain trk1, active compounds read low
[53] = locus YJL154C, strain vps35, active compounds read low
[54] = locus YJL164C, strain tpk1, active compounds read low
[55] = locus YJL166W, strain qcr8, active compounds read low
[56] = locus YKL160W, strain elf1, active compounds read low
[57] = locus YKR026C, strain gcn3, active compounds read low
[58] = locus YKR091W, strain srl3, active compounds read low
[59] = locus YLL001W, strain dnm1, active compounds read low
[60] = locus YLL026W, active compounds read low
[61] = locus YLL041C, strain sdh2, active compounds read low
[62] = locus YLR027C, strain aat2, active compounds read low
[63] = locus YLR221C, strain rsa3, active compounds read low
[64] = locus YLR258W, strain gsy2, active compounds read low
[65] = locus YLR262C, strain YPT6 (second series), active compounds read low
[66] = locus YLR320W, strain mms22, active compounds read low
[67] = locus YLR342W, strain FKS1, active compounds read low
[68] = locus YLR357W, strain rsc2, active compounds read low
[69] = locus YLR370C, strain arc18, active compounds read low
[70] = locus YLR384C, strain iki3, active compounds read low
[71] = locus YML120C, strain ndi1, active compounds read low
[72] = locus YMR058W, strain fet3, active compounds read low
[73] = locus YMR125W, strain sto1, active compounds read low
[74] = locus YMR129W, active compounds read low
[75] = locus YMR205C, strain PFK2, active compounds read low
[76] = locus YMR231W, strain pep5, active compounds read low
[77] = locus YNL071W, strain lat1, active compounds read low
[78] = locus YNL209W, strain ssb2, active compounds read low
[79] = locus YNL248C, strain rpa49, active compounds read low
[80] = locus YNL322C, strain KRE1 (second series), active compounds read low
[81] = locus YNR049C, strain mso1, active compounds read low
[82] = locus YOR001W, strain rrp6, active compounds read low
[83] = locus YOR070C, strain gyp1, active compounds read low
[84] = locus YOR080W, strain dia2, active compounds read low
[85] = locus YOR083W, strain WHI5, active compounds read low
[86] = locus YOR106W, strain vam3, active compounds read low
[87] = locus YOR265W, strain rbl2, active compounds read low
[88] = locus YOR270C, strain vph1, active compounds read low
[89] = locus YOR290C, strain snf2, active compounds read low
[90] = locus YPL051W, strain arl3, active compounds read low
[91] = locus YPL078C, strain atp4, active compounds read low
[92] = locus YPL106C, strain sse1, active compounds read low
[93] = locus YPL240C, strain hsp82, active compounds read low

Measured: normalized growth

O=S(=O)([O][Al])OC[C@H]1O[C@@](COS(=O)(=O)[O][Al])(O[C@H]2O[C@H](COS(=O)(=O)[O][Al])[C@@H](OS(=O)(=O)[O][Al])[C@H](OS(=O)(=O)[O][Al])[C@H]2OS(=O)(=O)[O][Al])[C@@H](OS(=O)(=O)[O][Al])[C@@H]1OS(=O)(=O)[O][Al]
inactive: [1] 0.977 | [2] 0.981 | [3] 0.986 | [4] 0.958 | [5] 0.984 | [6] 0.924 | [7] 0.98 | [8] 0.985

Nc1cc(C(Cl)=C(Cl)Cl)c(S(N)(=O)=O)cc1S(N)(=O)=O
inactive: [9] 0.98 | [10] 1 | [11] 1.02 | [12] 1.01 | [13] 0.992 | [14] 0.999 | [15] 1.02 | [16] 1.04 | [17] 1.01 | [18] 0.976 | [19] 0.978 | [20] 1.04 | [21] 1.01 | [22] 1.01 | [23] 1.01 | [24] 1.01 | [25] 1.02 | [26] 1.05 | [27] 0.998 | [28] 0.957 | locus YDR195W, strain ref2 0.998 | [29] 1.01 | [30] 1.01 | [31] 1.01 | [32] 0.978 | [33] 1.05 | [34] 1 | [35] 1 | [36] 1.02 | [37] 1 | [38] 1.01 | [39] 1.07 | [40] 1.02 | [41] 1.02 | [42] 1.04 | [43] 1 | [44] 1.04 | [45] 1.01 | [46] 1.03 | [47] 1.02 | [1] 0.977 | [2] 0.967 | [48] 1.02 | [49] 1.02 | [50] 0.997 | [3] 1.01 | [51] 1 | [52] 1.02 | [53] 0.999 | [54] 0.995 | [55] 1.06 | [4] 0.95 | [56] 1.02 | [57] 1.01 | [58] 0.992 | [59] 1.04 | [60] 1.02 | [61] 1.01 | [62] 1.02 | [5] 1 | [63] 0.981 | [64] 0.991 | [65] 1.06 | [66] 0.993 | [67] 1.04 | [68] 1.04 | [69] 1 | [70] 1.01 | [71] 1.03 | [72] 1.02 | [73] 0.972 | [74] 0.998 | [75] 1.03 | [76] 1.01 | [77] 0.991 | [6] 0.962 | [78] 0.994 | [79] 0.995 | [80] 1.01 | [81] 1 | [82] 1.02 | [83] 1 | [84] 1.02 | [85] 1.01 | [86] 1.04 | [7] 0.986 | [87] 1.01 | [88] 1.05 | [89] 0.964 | [90] 1.04 | [91] 1.06 | [92] 0.997 | [93] 1 | [8] 0.964

Cc1ncc([N+](=O)[O-])n1CC(C)O (stereo unspecified)
inactive: [9] 0.954 | [10] 0.956 | [11] 0.975 | [12] 0.974 | [13] 0.982 | [14] 0.995 | [15] 0.976 | [16] 0.992 | [17] 0.995 | [18] 0.968 | [19] 0.975 | [20] 0.924 | [21] 0.975 | [22] 0.986 | [23] 0.976 | [24] 0.978 | [25] 0.95 | [26] 0.966 | [27] 0.983 | [28] 0.972 | locus YDR195W, strain ref2 0.989 | [29] 0.982 | [30] 0.957 | [31] 0.982 | [32] 0.922 | [33] 0.977 | [34] 0.983 | [35] 0.964 | [36] 0.988 | [37] 0.983 | [38] 0.978 | [39] 0.994 | [40] 0.969 | [41] 0.981 | [42] 0.966 | [43] 0.985 | [44] 0.995 | [45] 0.981 | [46] 0.948 | [47] 0.987 | [1] 0.976 | [2] 0.979 | [48] 0.99 | [49] 0.961 | [50] 0.984 | [3] 0.991 | [51] 0.982 | [52] 0.966 | [53] 0.979 | [54] 0.966 | [55] 0.996 | [4] 0.883 | [56] 1 | [57] 0.984 | [58] 0.983 | [59] 0.988 | [60] 0.988 | [61] 0.982 | [62] 0.994 | [5] 1.01 | [63] 0.958 | [64] 0.974 | [65] 0.981 | [66] 0.96 | [67] 0.987 | [68] 0.959 | [69] 0.992 | [70] 0.998 | [71] 0.967 | [72] 0.971 | [73] 0.945 | [74] 0.965 | [75] 0.979 | [76] 0.972 | [77] 0.979 | [6] 0.891 | [78] 0.987 | [79] 0.946 | [80] 0.974 | [81] 0.978 | [82] 0.994 | [83] 0.985 | [84] 0.981 | [85] 0.997 | [86] 0.978 | [7] 0.991 | [87] 0.99 | [88] 0.97 | [89] 0.939 | [90] 1 | [91] 0.997 | [92] 0.931 | [93] 0.98 | [8] 0.965
